Screening results (PubChem BioAssay)
The sample as a whole holds a higher share of hits than the screen did.
ALR inh – blocks human ALR sulfhydryl oxidase activity | P55789 | purified ALR, DTT oxidation, H2O2 HRP-luminol luminescence | inhibition, % (no concentration beside the values) | 290,000 compounds, 3.8% hits;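 active = mean replicate inhibition above about 79%, with every replicate also reaching it, limit read from the data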
NPR2 activator – GC-B (human) receptor activation | P20594 | HEK293-GC-B cells, CNP EC30, cGMP TR-FRET; 0% at EC30 CNP, 100% saturating CNP | 370,000 compounds, 0.11% hits | activation, % at 10 µM;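 active = activation at 10 µM reaching about 35% in either raw or pattern-adjusted values, limit read from the data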
GC-A act – GC-A (human) enzyme activation; activation, % at 10 µM; P16066; AID 1671463; 370,000 compounds, 0.14% hits; HEK293 GC-A cells, cGMP TR-FRET, EC30 ANP; 0% at EC30 ANP, 100% saturating ANP; in the data active = activation above about 40%
HDAC3 inhib – inhibitors of human histone deacetylase 3; AID 2718; inhibition, % at 8.3 µM; 320,000 compounds, 0.15% hits; O15379; recombinant HDAC3, fluorogenic peptide/trypsin coupled, fluorescence; in the data active = inhibition above about 26%, passing the limit was not always enough
* = called active by the depositor; ? = inconclusive; / = no result given.

SMILES	ALR inh	NPR2 activator	GC-A act	HDAC3 inhib
CCCn1c(SCC(=O)Nc2cc(Cl)ccc2OC)nc(O)cc1=O	97.9*	1.4	-3.1	0.8
CCc1ccc(N2CC(C(=O)Nc3ccc4c(c3)OCCO4)CC2=O)cc1 (stereo not given)	-1.5	0.3	-2.6	-3.6
CCS(=O)(=O)Nc1ccc(-c2cc(-c3ccccc3)c3cc(C)ccc3n2)cc1	89.2*	-0.2	-6.4	4.9
CC1CCCN(S(=O)(=O)c2ccc(C(=O)Nc3nnc(C4=COCCO4)o3)cc2)C1 (stereo not given)	98.2*	-0.5	1.5	-2.8
CCc1nc(SCC(=O)Nc2nc3c(s2)CCCC3)c2ccccc2n1	99.3*	9.3	7.2	-7.0
Cc1ccc(CNC(=O)CS(=O)Cc2nc(-c3cccs3)oc2C)cc1 (stereo not given)	99.4*	4.6	3.0	2.4
Cc1cc(C)nc(Nc2ccc(N3CCOCC3)cc2)n1	98.9*	-5.0	-5.9	-5.2
COc1ccc(COc2cc(-c3cccc(OC)c3)nc3ccc(NC(=O)c4ccccc4)cc23)cc1	0.4	43.9*	40.3*	-2.3
COc1ccc(Br)cc1CNC(=O)c1ccc2c(c1)N(C)CCS2	4.3	-3.7	1.4	0.1
O=C(Nc1ccc(F)cc1)Nc1ccccc1C(=O)NCCN1CCNC1=O	0.4	1.6	3.9	2.4
CC(C)NC(=O)c1ccc(CSCc2ccccc2Cl)o1	99.1*	6.4	1.3	-2.0
CSc1nc2cc(Cl)ccc2s1	/	2.7	1.9	-7.3
C[C@@H]1CN([C@H](C)CO)C(=O)c2cc(NS(=O)(=O)c3ccccc3)ccc2O[C@@H](C)CCCCO[C@@H]1CN(C)Cc1ccc(Cl)c(Cl)c1	/	-0.8	-4.1	/
O=C(c1ccccc1)c1ccc2ccccc2c1	/	4.0	0.8	/
CN1CCN(C(=O)c2ccc3c(Cl)c4c(nc3c2)CCCC4)CC1	-0.5	5.3	4.0	1.5
COc1cc(/C=C/C(=O)c2cccc([N+](=O)[O-])c2)cc(OC)c1OC	96.4*	-0.1	7.8	1.0
O=C1NC(=O)/C(=C/c2cc3c(cc2Br)OCO3)S1	96.5*	-13.4	0.8	6.1
S=C(NCC1CCCO1)Nc1ccc(Nc2ccccc2)cc1 (stereo not given)	98.8*	3.0	2.4	3.1
C[C@@H](NC(=O)C[C@H]1CC[C@H]2[C@@H](COc3ccc(NC(=O)Nc4ccccc4)cc3C(=O)N2C)O1)c1ccccc1	/	4.2	4.0	/
CCOc1ccc(NC(=O)CCN2C(=O)c3cccc([N+](=O)[O-])c3C2=O)cc1	-9.9	-0.9	-3.5	-1.5
c1ccc2c3c([nH]c2c1)C(C1CCCCC1)N(Cc1ncc[nH]1)CC3 (stereo not given)	98.1*	-9.5	-20.0	-1.8
N#Cc1ccc(CC(C(=O)O)N2Cc3ccccc3C2=O)cc1 (stereo not given)	-6.1	2.7	-0.1	-3.2
CC(C)c1cc(C(=O)NCCc2ccccc2)no1	-0.1	0.1	3.7	5.2
O=C1CC(c2ccccc2)CC(O)=C1C=Nc1ccc(Cl)cc1 (stereo not given)	0.9	-3.5	-1.4	-3.9
CCOc1ccccc1/C=N/NC(=O)c1nnn(-c2nonc2N)c1CN1CCCCCC1	-0.3	3.3	-4.1	1.6
SMILES	ALR inh	NPR2 activator	GC-A act	HDAC3 inhib
CCOC(=O)c1c(NC(=O)C2CCCCC2C(=O)O)sc2c1CCCCC2 (stereo not given)	24.7	-5.4	-2.4	-3.5
COc1ccc(NC(=O)CSc2nnc(C)n2C2CCCCC2)cc1	-2.3	3.0	0.5	-8.8
COc1ccc(C(=O)Cn2c(NCCCO)nc3ccccc32)cc1OC	1.2	-0.8	1.7	-1.2
CCOc1cc(CNc2ccc3[nH]c(=O)[nH]c3c2)ccc1OCC(=O)NC(C)(C)C	91.3*	-8.5	-6.0	-32.7
Cc1ccc(-c2nc(CS(=O)CC(=O)NCc3ccc(F)cc3)c(C)o2)cc1 (stereo not given)	98.8*	2.6	20.0	1.5
Cc1ccc(CNC(=O)C(=O)NCC2OCCCN2S(=O)(=O)c2ccc(F)cc2)cc1 (stereo not given)	-6.4	2.4	-0.4	1.7
N#C/C(=N\Nc1ccc(F)cc1)C(=O)C1CC1	97.9*	2.3	1.9	8.4
Cc1ccc(C)n1-c1sc2c(c1C(=O)O)CCCC2	96.1*	1.1	-6.0	-0.5
Cc1cc(NC(=O)CSc2sc3c(O)cc(=O)[nH]c3c2C#N)ccc1Br	99.1*	-1.9	2.8	-7.4
CCOC(=O)Cc1csc(NC(=O)Cn2c(=O)oc3ccccc32)n1	-3.1	-2.3	2.0	-1.1
CC(=O)c1c(C)[nH]c(C(=O)NCCc2ccccc2)c1C	99.9*	8.8	-1.3	8.0
CCC1C(=O)N=C(SCC(=O)Nc2ccccc2)NC1=O (stereo not given)	99.3*	-5.6	2.6	4.4
CC(=O)NNc1nc(-c2ccccc2)c2cc(Br)ccc2n1	0.2	-3.4	-16.8	7.6
CCC(=O)N1CCN=C1SCc1cc(C)ccc1C	?	5.1	1.6	-12.0
C=CCc1cc(/C=C2/NC(=O)NC2=O)cc(OCC)c1O	9.0	-17.4	5.2	4.1
O=C(NCc1ccccc1)[C@@H]1CCCN1C(=O)[C@H]1CCCN1C(=O)c1cc(F)cc(F)c1	/	-0.6	-0.7	/
COc1ccc(-n2cnnc2SCc2cnc(-c3ccccc3)s2)cc1	98.5*	-8.6	-6.7	1.0
Cc1oc(-c2ccccc2F)nc1CS(=O)(=O)CC(=O)NCCN(C)C1CCCCC1	-37.3	0.9	-12.0	9.3
CC1CC(Nc2ccccc2)c2ccccc2N1C(=O)c1cccnc1 (stereo not given)	100.2*	-1.0	-5.8	4.6
Cc1cccc(-n2cc(-c3ccccc3)[nH]c2=S)c1	77.0*	-0.6	0.1	7.6
COc1ccc(/C=N/NC(=O)c2cccc([N+](=O)[O-])c2)cc1O	67.9	9.2	2.9	0.9
O=S(=O)(/N=C(\Sc1ccccc1)c1ccccc1)c1ccc(Cl)cc1	-1.5	2.6	4.6	-0.5
Nc1nc(Nc2ccccc2)nc(NCc2ccccc2)c1[N+](=O)[O-]	86.1*	31.8	33.4	8.7
O=c1c(Cl)cc(Cl)nn1-c1ccccc1	97.8*	1.2	46.6*	-1.6
COc1ccccc1NC(=O)CSC1CC(=O)N(c2ccc3c(c2)OCO3)C1=O (stereo not given)	99.6*	-0.9	-2.1	1.7
SMILES	ALR inh	NPR2 activator	GC-A act	HDAC3 inhib
CCOc1c(O)ccc(/C=C2\SC(=S)NC2=O)c1[N+](=O)[O-]	98.6*	-8.2	-0.9	18.5
Cc1ccc(C)c(NC(=O)CSc2sc3c(O)cc(=O)[nH]c3c2C#N)c1	?	3.4	3.6	-2.4
COc1cc2oc(-c3ccc(O)cc3)cc(=O)c2c(O)c1OC	98.0*	-3.0	-0.2	1.5
COc1cccc2sc(Nc3nc(-c4ccncc4)cs3)nc12	/	-14.9	-17.6	0.3
Cc1ccc(-c2csc(N=C(N)N)n2)cc1	99.0*	-6.6	2.4	-2.5
CC1(C)Nc2ccccc2N(CCC(=O)N2CCOCC2)C1=O	/	0.7	-0.3	1.0
COCCCNC(=O)CS(=O)(=O)Cc1nc(-c2cccc(OC)c2)oc1C	?	4.3	0.0	1.1
Cc1cc(C)cc(NC(=O)C2(c3cccs3)CCOCC2)c1	-1.9	-16.0	-33.9	-9.9
